Reference: PubChem BioAssay AID624171 (National Center for Advancing Translational Sciences (NCATS), 2012)
Screen size: about 410,000 compounds; about 1,200 (0.29%) were called active. Not shown: some 2% with an inconclusive outcome. What follows is part of a selection rich in actives, with near analogues and random picks from the rest. Entries that show only a call come without a potency. Values without a mark were called inactive. The call rests on the fitted dose curve; in most records, active means well fitted activation curve with a large enough effect; inconclusive means small, poorly fitted or top-dose-only effect; inactive means flat fitted curve, though single readings scatter.

Assay: qHTS of Nrf2 Activators; further: nearly all actives have a fitted effect of over 65% in size
Settings: AREc32 ARE-luciferase reporter (MCF7-derived line), luminescence, 24 h; series mostly up to 46.1 µM
Procedure, shortened: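 Nrf2 activation is followed as ARE-luciferase induction in the AREc32 line after one day of compound treatment; luminescence is read with Steady-Glo.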
Potency means the concentration at half of the fitted maximal effect.

SMILES | Potency | activation
O/N=C(\c1ccc2c(c1)OCCO2)C1CCCCC1 | inactive | 
CN(C)c1ccc(NC(=O)c2ccncc2)c2ccccc12 | inactive | 
Cc1ccc(CNC(=O)CSc2c3c(nc4cc(Cl)ccc24)CCCC3)cc1 | inactive | 
CNc1ccc(-c2nc(-c3ccccc3C)no2)cc1[N+](=O)[O-] | inactive | 
COc1ccc(-c2nc3c4ccccc4n(CC(=O)Nc4ccc(C(C)=O)cc4)c(=O)n3n2)cc1 | inactive | 
Fc1ccc(CSc2nc(NCc3ccccc3)c3ccccc3n2)cc1 | inactive | 
CC(C)c1ccc(NC(=O)C2CCN(c3nc(-c4ccc(C(C)C)cc4)no3)CC2)cc1 | inactive | 
CCc1ccc(N2C(=O)CN(S(=O)(=O)CC)CC2(C)C(=O)NC2CCCCC2)cc1 (stereo not drawn) | inactive | 
CN(C)c1ccnc2sc(C(=O)c3ccccc3)c(N)c12 | 10 µM (active) | 
O=C(Nc1ccc2ccccc2c1[N+](=O)[O-])c1ccccc1 | 14.1 µM (active) | 
Cc1ccc2cccc(NC(=O)c3cccc4ccccc34)c2n1 | inactive | 
CCn1nc(NC(=O)c2ccco2)c2cc3ccc(C)cc3nc21 | inactive | 
CC(Nc1ccc(-c2nc(-c3ccco3)no2)cc1[N+](=O)[O-])c1ccccc1 (stereo not drawn) | inactive | 
CCCOC(=O)c1c(NC(=O)c2cc3nc(-c4ccc(OC)cc4)cc(C(F)(F)F)n3n2)sc2c1CCCC2 | inactive | 
O=C(c1ccc(F)cc1)n1c(=S)nc2ccccn21 | 2.51 µM (active) | 
COc1cccc(C(=O)c2sc3nc(-c4ccccc4)cc(C(F)(F)F)c3c2N)c1 | inactive | 
O=C(Nc1c(-c2ccc(F)cc2)nc2ccccn12)c1cccc(F)c1 | inactive | 
O=[N+]([O-])c1ccc2oc(-c3cccc(O)c3)nc2c1 | 6.31 µM (active) | 
Cc1ccccc1CNC(=O)CCCn1nc(C)c2sc3ccccc3c2c1=O | inactive | 
Cc1ccc2[nH]c3c(=O)n(CC(=O)NC(C)C)ncc3c2c1 | inactive | 
CC(C)(C)OC(=O)N1CCC(c2c(C(=O)N3CCc4ccccc4C3)cnn2-c2ccc(F)cc2)CC1 | inactive | 
CCc1ccc2oc(-c3ccc(C)c(NC(=O)/C=C/c4ccco4)c3)nc2c1 | inactive | 
COc1cc(CCN=Cc2ccccc2O)c([N+](=O)[O-])cc1OC | inactive | 

SMILES | Potency | activation
CCOC(=O)c1c(NC(C)=O)c2c3c(sc2n1Cc1c(C)cc(C)cc1C)CCCC3 | inactive | 
CCc1cc2c(cc3c(=O)n(CC(=O)NCCc4ccc(OC)c(OC)c4)ncn32)s1 | inactive | 
COc1cccc(C(=O)NCc2ccc3c(c2)CCN3C(=O)c2ccncc2)c1 | inactive | 
COc1ccc(-c2csc(-c3c(N)c(C(=O)c4ccc(OC)c(OC)c4)n4ccccc34)n2)cc1 | inactive | 
COc1ccc([N+](=O)[O-])cc1NC(=O)COC(=O)/C=C/c1ccco1 | 11.2 µM (active) | 
O=C(Nc1cccc2cccnc12)c1cccc2c(Br)cccc12 | inactive | 
N#CC(=C1SC=CS1)c1nc(-c2ccccc2)cs1 | 7.08 µM (active) | 
Cc1cccc(C(=O)Nc2ccc(-c3nc4ncccc4o3)cc2C)c1 | inactive | 
CCCCC1S/C(=N/N=C/c2cccs2)NC1=O (stereo not drawn) |  | 2.71% [at 9.22 µM]
COc1c(Cl)cc(Cl)cc1C(=O)Nc1cccc2cccnc12 | inactive | 
CCOC(=O)c1cccc(NC(=O)c2cc(CN3CCCC3)on2)c1 | inactive | 
CCOC(=O)c1c(C)oc2nc(C)nc(Nc3ccc(CC)cc3)c12 | inactive | 
O=C(CSc1c2c(nc3ccc(Cl)cc13)CCCC2)NCc1ccco1 | 11.2 µM (active) | 
O=C(CSc1nc2ccc([N+](=O)[O-])cc2[nH]1)c1ccc(Cl)cc1 | 11.2 µM (active) | 
O=C(NCCc1csc(-c2ccc(C(F)(F)F)cc2)n1)C(=O)Nc1ccc(F)c(Cl)c1 | inactive | 
CN(C)C(=O)CSc1n[nH]c(-c2ccco2)n1 | inactive | 
COc1ccc(N2C(=O)C3C(C2=O)C(C(=O)c2ccccc2)N2CCCC32)cc1 (stereo not drawn) | 12.6 µM (active) | 
Cc1cccc(OCC(=O)N(Cc2ccc(C(C)C)cc2)Cc2ccco2)c1C | inactive | 
COc1ccc(Cl)cc1NC(=O)CSc1nc(=O)[nH]c2c1CCCC2 | inactive | 
COc1ccccc1N1CCN(S(=O)(=O)CCNC(=O)COc2ccc(F)cc2)CC1 | inactive | 
S=c1[nH]nc(-c2ccco2)n1/N=C/c1ccccc1 | 10 µM (active) | 
O=[N+]([O-])c1cccc(C=NN=Cc2ccccc2O)c1 | 10 µM (active) | 
O=C(OCC#CCSc1nnc(-c2ccncc2)o1)c1sc2ccccc2c1Cl | inactive | 

SMILES | Potency | activation
CCOc1ccccc1C(=O)Nc1ccc2c(c1)N(C)C(=O)c1ccccc1S2 | inactive | 
Cc1cc(NC(C)C)n2c(nc3ccccc32)c1C#N | inactive | 
O=C(Nc1ccc(Cl)cc1)c1ccsn1 | 11.2 µM (active) | 
Cc1ccc(C)c(N2CCN(C(c3ccccc3)c3nnc(-c4ccccc4)o3)CC2)c1 (stereo not drawn) | inactive | 
Cc1cccc2c(=O)cc(CSc3ccccc3NC(=O)C(C)C)[nH]c12 | inactive | 
Cc1nc(-c2ccccc2)sc1-c1nc(-c2ccccc2)ncc1S(=O)(=O)c1ccccc1 | inactive | 
Cc1ccc(-c2nnc(SCC(=O)NCc3ccccc3)nc2-c2ccc(C)cc2)cc1 | inactive | 
O=C(COC(=O)/C=C/c1nc2ccccc2s1)Nc1ccccc1Oc1ccccc1 | inactive | 
CCOC(=O)c1ccc(NC(=O)c2csc3c2CCCCC3)cc1 | inactive | 
CCCc1nc2c3ccccc3ccn2c1Cc1ccccc1C(F)(F)F | inactive | 
COc1ccc(OCCCC(=O)OC(C)C(=O)Nc2ccccc2[N+](=O)[O-])cc1 (stereo not drawn) | inactive | 
Cc1n[nH]c(=O)n1-c1ccc(Oc2ccccc2)cc1 | inactive | 
Cc1csc(NC(=O)C2CCN(S(=O)(=O)c3ccccc3)CC2)n1 | inactive | 
CC(C)n1c(O)c(N=Nc2ccccn2)c2ccccc21 | 12.6 µM (active) | 
COc1ccccc1CNC(=O)c1ccc(CS(=O)c2ccccc2Cl)o1 (stereo not drawn) | inactive | 
O=C(/C=C/c1ccc2c(c1)OCCO2)c1ccc(O)cc1 | 5.01 µM (active) | 
COc1ccc(NC(=O)c2sc3nc(-c4cc5cccc(OC)c5oc4=O)[nH]c(=O)c3c2C)cc1 | inactive | 
CCC(CC)c1nnc(NC(=O)C2CCN(C(=O)c3ccco3)CC2)s1 | inactive | 
Cn1nc(-c2ccccc2)c(-c2ccccc2)c(C(=O)Nc2ccc(S(N)(=O)=O)cc2)c1=O | inactive | 
O=C1/C(=C/c2cccs2)CCc2ccccc21 | 11.2 µM (active) | 
CCN(CC)CCNc1ncnc2c1cnn2-c1cc(Cl)ccc1C | inactive | 
CC(=O)c1cccc(NC(=O)CSc2nc3c(c(=O)[nH]2)CCC3)c1 | inactive | 
